Screens: PubChem BioAssay, National Center for Advancing Translational Sciences (NCATS)
Vif-A3F inh = qHTS for Inhibitors of Vif-A3F Interactions: qHTS. HeLa A3F-eYFP + Vif (tagged APOBEC3F with the HIV-1 protein that degrades it), YFP fluorescence increase. Potency, µM (doses to about 46.1 µM), for the others: top-dose activity, negative = active. 0.2% of 390,000 active. AID 602313, 2012; further: % of control where 0% means no effect; nearly all actives have a fitted effect of over 65% in size
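HeLa cells stably expressing A3F-eYFP plus Vif, plated and incubated overnight at 37 deg C, then exposed to compounds overnight at 37 deg C. Blocked degradation read as raised yellow fluorescence (Ex 488/Em 500-530).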
GRP78 ERSR act = qHTS for Inducers of the Endoplasmic Reticulum Stress Response (ERSR) in Human Glioma: qHTS; 0.02% of 420,000 active; U87-MG GRP78 promoter luciferase reporter, 16 h; Potency, µM, for inactives: at the highest dose activation, actives largely listed as activators; further: series mostly up to about 76 µM; % of control where 0% means no effect; nearly all actives have a fitted effect of over 35% in size
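ERSR induction read as luciferase luminescence (Bright-Glo, 10 min at room temperature) in stably transfected human U87-MG glioma cells exposed to compounds for 16 h, using GRP78 as sensor.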
Vif-APOBEC3G blk = qHTS for Inhibitors of Vif-A3G Interactions: qHTS | DNA dC->dU-editing enzyme APOBEC-3G (Homo sapiens), Q9HC16 | HeLa A3G-eYFP + Vif (tagged APOBEC3G with the HIV-1 protein that degrades it), YFP fluorescence, overnight | Potency, µM (top dose mostly 46.1 µM), for the others: at the highest dose activity, negative = active, hits mostly inhibitors | 0.076% of 410,000 active | AID 602310, 2012; further: on the % scale 0 is the no-effect control and ±100 the full control effect; nearly all actives have a fitted effect of over 60% in size
Target sequence (Q9HC16 whole entry, looked up): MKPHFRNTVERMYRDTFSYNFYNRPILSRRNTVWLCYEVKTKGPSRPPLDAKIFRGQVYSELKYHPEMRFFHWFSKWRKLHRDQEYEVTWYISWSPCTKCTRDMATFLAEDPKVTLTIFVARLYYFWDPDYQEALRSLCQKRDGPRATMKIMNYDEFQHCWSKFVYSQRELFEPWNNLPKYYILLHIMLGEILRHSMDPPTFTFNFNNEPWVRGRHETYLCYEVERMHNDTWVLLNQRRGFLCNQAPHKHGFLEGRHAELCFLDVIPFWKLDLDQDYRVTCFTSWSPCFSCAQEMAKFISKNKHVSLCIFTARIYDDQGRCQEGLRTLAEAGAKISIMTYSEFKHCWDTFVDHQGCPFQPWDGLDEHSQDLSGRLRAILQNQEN
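Read-out is eYFP fluorescence (Ex 488/Em 500-530) from Vif-expressing HeLa A3G-eYFP cells; more signal means A3G escaped Vif-mediated degradation. Cells plated overnight, compound pinned in, incubated overnight at 37 deg C.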
Epigenetic reg = Quantitative High-Throughput Screen for Regulators of Epigenetic Control. murine LDR cells, GFP reporter derepression, 30 h. 0.2% of 280,000 active. AID 1865, 2009. Potency, µM (titrated, usually from 53.9 µM), for inactives: at the highest dose GFP activation, hits mostly activators; further: % of control where 0% means no effect; nearly all actives have a fitted effect of over 60% in size
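GFP-positive cell count by laser-scanning cytometry (objects 20–120 um) after 30 h, 37 C compound exposure of murine LDR cells; reporter is CMV-GFP integrated at a silenced locus, inducible by HDAC or DNMT inhibitors.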
* = called active by the depositor. Most compounds without a hit are left out; they make up all but 0.35% or so of the library. The call rests on the fitted dose curve; in most records, active means well fitted curve in the direction sought with a large enough effect; inconclusive means small, poorly fitted or top-dose-only effect, or another doubt; inactive means no such curve, though single readings can be large; an effect the other way counts as inactive or inconclusive. Potency means the concentration at half of the fitted maximal effect.

`CCOc1ccccc1N1CC(c2nc3ccccc3n2Cc2c(C)cc(C)cc2C)CC1=O` (centres undefined) gave Vif-A3F inh 13µM*, GRP78 ERSR act 1%, Vif-APOBEC3G blk -27% and Epigenetic reg -2%.
`COCCN1C(=O)/C(=C/c2ccc(N3CCCC3)cc2C)SC1=S` gave Vif-A3F inh inconclusive, GRP78 ERSR act -5%, Vif-APOBEC3G blk inconclusive and Epigenetic reg 2.8µM*.
`COc1ccccc1CN(Cc1ccco1)c1cnc(S(C)(=O)=O)nc1C(=O)Nc1cc(C)ccc1C` gave Vif-A3F inh 2%, GRP78 ERSR act -1%, Vif-APOBEC3G blk 2% and Epigenetic reg -2%.
CCOC(=O)c1cc2n(c1/N=C/N(C)C)-c1ccccc1C2=O was read as Vif-A3F inh 22µM*, GRP78 ERSR act -1%, Vif-APOBEC3G blk inconclusive and Epigenetic reg 0%.
Screening CC(=O)NCC(=O)N[C@H](CCC(=O)O)C(=O)O returned GRP78 ERSR act -2% and Epigenetic reg 0%.
`CC(C)OC(=O)c1cc(C(=O)c2cc(F)ccc2O)coc1=N` gave Vif-A3F inh 11µM*, GRP78 ERSR act -3%, Vif-APOBEC3G blk inconclusive and Epigenetic reg 2%.
`O=C(Nc1ccccc1C(=O)NCCCN1CCOCC1)c1ccc(F)cc1` gave Vif-A3F inh 4%, GRP78 ERSR act -2% and Vif-APOBEC3G blk 3%.
`COc1ccc(N(C(=O)c2ccco2)S(=O)(=O)c2cc(OC)ccc2OC)cc1` gave Vif-A3F inh -14%, GRP78 ERSR act 40µM*, Vif-APOBEC3G blk -2% and Epigenetic reg -1%.
Screening COC(=O)c1cc(=O)n(Cc2cccs2)c(=Nc2ccccc2)s1 returned Vif-A3F inh 0%, GRP78 ERSR act 19%, Vif-APOBEC3G blk -22% and Epigenetic reg 18µM*.
O=c1oc2ccccc2cc1-c1nc(-c2cccc(Cl)c2)cs1 was read as Vif-A3F inh -34%, GRP78 ERSR act -1%, Vif-APOBEC3G blk -8% and Epigenetic reg 10%.
`CCC(=O)N1CCCc2cc(S(=O)(=O)N3CCC(C(=O)Nc4ccc(F)c(F)c4)CC3)ccc21` gave Vif-A3F inh -14%, GRP78 ERSR act -3%, Vif-APOBEC3G blk -5% and Epigenetic reg 0%.
For COc1ccc(C2c3ccc(O)cc3Oc3ncn4nc(-c5ccccn5)nc4c32)cc1OC (centres undefined) the results were Vif-A3F inh -17%, GRP78 ERSR act 2%, Vif-APOBEC3G blk -2% and Epigenetic reg 0%.
`CC(=O)N1c2ccc(S(=O)(=O)NCC3CCC(C(=O)Nc4ccc(F)cc4)CC3)cc2CC1C` (centres undefined) gave Vif-A3F inh -9%, GRP78 ERSR act -4%, Vif-APOBEC3G blk -4% and Epigenetic reg -1%.
Screening Cc1ccccc1NC1=NCC(c2ccc([N+](=O)[O-])cc2)S1 (centres undefined) returned Vif-A3F inh 11%, GRP78 ERSR act -4%, Vif-APOBEC3G blk -1% and Epigenetic reg -2%.
For CSc1ncccc1C(=O)NCC1Cc2cc(-c3cnccn3)ccc2O1 (centres undefined) the results were GRP78 ERSR act -4%.
Screening CNC(=O)c1c(NC(=O)c2ccc(S(=O)(=O)N(C)c3ccccc3)cc2)sc2c1CCN(C(C)C)C2 returned Vif-A3F inh 7.1µM*, GRP78 ERSR act -3% and Vif-APOBEC3G blk inconclusive.
For CCCN1CCc2c(sc(NC(=S)NC(=O)c3ccccc3)c2C#N)C1 the results were Vif-A3F inh 25µM*, GRP78 ERSR act 14%, Vif-APOBEC3G blk -30% and Epigenetic reg inconclusive.
`Cc1ccc(CN2c3ccccc3S(=O)(=O)c3ccccc32)cc1` gave Vif-A3F inh -1%, GRP78 ERSR act -4%, Vif-APOBEC3G blk -1% and Epigenetic reg 1%.
Screening COc1ccc(Cl)cc1NC(=O)CSc1nnc(C)n2c1cc1occc12 returned Vif-A3F inh 3%, GRP78 ERSR act -2%, Vif-APOBEC3G blk -3% and Epigenetic reg inconclusive.
COc1ccc2c(n1)Sc1nc3ccccc3nc1N2 was read as Vif-A3F inh inconclusive, GRP78 ERSR act 15%, Vif-APOBEC3G blk inconclusive and Epigenetic reg 6.3µM*.
Screening Clc1ccc(/C=N/NC2=Nc3cccc4cccc2c34)cc1 returned Vif-A3F inh 13µM*, GRP78 ERSR act -10%, Vif-APOBEC3G blk inconclusive and Epigenetic reg inconclusive.
`O=C(NCc1ccccc1Cl)c1ccc(Nc2nc3ccccc3n3nnnc23)cc1` gave Vif-A3F inh inconclusive, GRP78 ERSR act -2%, Vif-APOBEC3G blk -14% and Epigenetic reg 10µM*.
`Cc1ccccc1Cn1c(=N)n(CC(=O)c2ccc([N+](=O)[O-])cc2)c2ccccc21` gave Vif-A3F inh 28µM*, GRP78 ERSR act -5%, Vif-APOBEC3G blk -28% and Epigenetic reg 17%.
For Oc1cccc(/C=N/N2CCN(c3ccccn3)CC2)c1 the results were Vif-A3F inh 6%, GRP78 ERSR act 8%, Vif-APOBEC3G blk -2% and Epigenetic reg 0%.
Screening COc1ccc(NC(=O)CSc2ccc3c4c(cccc24)C(=O)c2ccccc2-3)cc1 returned Vif-A3F inh 11µM*, GRP78 ERSR act -1%, Vif-APOBEC3G blk inconclusive and Epigenetic reg inconclusive.
`O=C1S/C(=C\c2ccc(N3CCOCC3)o2)C(=O)N1Cc1c(F)cccc1Cl` gave Vif-A3F inh inconclusive, GRP78 ERSR act -3%, Vif-APOBEC3G blk inconclusive and Epigenetic reg 8.9µM*.
COc1cccc(Cn2c(=O)c(-c3ccc(Cl)cc3)nc3cnc(OC)nc32)c1 was read as GRP78 ERSR act -2%.
Cc1ccccc1C(=O)Nc1ccccc1C(=O)OCc1cc(=O)n2ccsc2n1 was read as Vif-A3F inh -8%, GRP78 ERSR act -3%, Vif-APOBEC3G blk 0% and Epigenetic reg -2%.
Cc1ccc2ccc3cc(C(=O)N4CCN(c5ccccc5F)CC4)nc3c2[nH]1 was read as Vif-A3F inh -2%, GRP78 ERSR act 0%, Vif-APOBEC3G blk -5% and Epigenetic reg 1%.
`Cc1sc2ncnc(N=Nc3c(O)[nH]c4ccccc34)c2c1C` gave Vif-A3F inh 22µM*, GRP78 ERSR act -4%, Vif-APOBEC3G blk -6% and Epigenetic reg inconclusive.
Cc1ccc2c(c1)C/C(=C/c1ccc(N(C)C)cc1)C2=O was read as GRP78 ERSR act 7% and Vif-APOBEC3G blk -6%.
For COCCNC(=S)N/N=C(\C)c1ccc(OC)cc1 the results were Vif-A3F inh 0%, GRP78 ERSR act -1%, Vif-APOBEC3G blk 0% and Epigenetic reg 1%.
Screening CCOC(=O)/C=c1\s/c(=C\c2ccc3cc(OC)ccc3c2)c(=O)n1CC(=O)NCc1ccc2c(c1)OCO2 returned Vif-A3F inh -3%, GRP78 ERSR act -5%, Vif-APOBEC3G blk 2% and Epigenetic reg 7.9µM*.
O=C(CN1C(=O)c2cccc3cccc1c23)Nc1ccc(S(=O)(=O)N2CCOCC2)cc1 was read as Vif-A3F inh -8%, GRP78 ERSR act -1%, Vif-APOBEC3G blk 0% and Epigenetic reg -1%.
O=C1S/C(=C/c2ccc(N3CCOCC3)o2)C(=O)N1Cc1c(F)cccc1Cl was read as Vif-A3F inh inconclusive, GRP78 ERSR act 2%, Vif-APOBEC3G blk 4µM* and Epigenetic reg 2.5µM*.
